Assay outcomes deposited in PubChem BioAssay by The Scripps Research Institute Molecular Screening Center.
PP5 primary = PP5 phosphatase inhibitors, primary screen, biochemical, fluorescence | Serine/threonine-protein phosphatase 5 (Homo sapiens), P53041 | AID 1987, 2009 | 320,000 tested, 0.18% active | purified PP5c, OMFP substrate fluorescence | inhibition, % at 6.7 µM;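 active = inhibition above the campaign's mean inhibition across all tested compounds plus 3 SD, cut at about 9.5% in these data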;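 also: 0% = DMSO only and 100% = 100 µM cantharidin control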
Target sequence (P53041 whole entry, looked up): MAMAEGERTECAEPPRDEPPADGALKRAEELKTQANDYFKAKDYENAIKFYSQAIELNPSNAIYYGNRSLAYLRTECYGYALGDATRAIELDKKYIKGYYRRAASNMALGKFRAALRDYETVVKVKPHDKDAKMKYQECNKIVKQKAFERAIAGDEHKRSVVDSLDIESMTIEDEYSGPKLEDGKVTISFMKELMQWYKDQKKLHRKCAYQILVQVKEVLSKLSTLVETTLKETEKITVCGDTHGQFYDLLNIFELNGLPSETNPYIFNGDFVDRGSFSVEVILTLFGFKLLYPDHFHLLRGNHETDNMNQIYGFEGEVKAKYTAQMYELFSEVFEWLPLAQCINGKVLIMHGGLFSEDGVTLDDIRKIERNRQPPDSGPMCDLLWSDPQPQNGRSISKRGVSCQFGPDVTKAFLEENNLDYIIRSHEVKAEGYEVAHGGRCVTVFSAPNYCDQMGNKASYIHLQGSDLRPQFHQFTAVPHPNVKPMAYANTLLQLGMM
pPAFAH FP inh = pPAFAH enzyme inhibitors, primary screen, biochemical, fluorescence polarization, human; Platelet-activating factor acetylhydrolase (Homo sapiens), Q13093; recombinant pPAFAH, FP-rhodamine probe fluorescence polarization; inhibition, % at 3.39 µM; 330,000 tested, 1.5% active;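 active = inhibition above the mean inhibition across the screen plus 3 SD, cut at about 25% in these data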;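 also: inhibitors block binding of the rhodamine activity-based probe so polarization drops; 0% = enzyme with DMSO and 100% = wells lacking pPAFAH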
PAFAH1B2 inh = PAFAH1B2 enzyme inhibitors, primary screen, biochemical, fluorescence polarization, human; recombinant PAFAH1B2, FP-rhodamine activity probe; inhibition, % at 3.39 µM; 340,000 tested, 1.2% active;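 active = inhibition above the mean of all tested compounds plus 3 SD, cut at about 24% in these data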;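 also: 0% = enzyme with DMSO and 100% = wells lacking PAFAH1B2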
Target sequence (P68402 whole entry, looked up): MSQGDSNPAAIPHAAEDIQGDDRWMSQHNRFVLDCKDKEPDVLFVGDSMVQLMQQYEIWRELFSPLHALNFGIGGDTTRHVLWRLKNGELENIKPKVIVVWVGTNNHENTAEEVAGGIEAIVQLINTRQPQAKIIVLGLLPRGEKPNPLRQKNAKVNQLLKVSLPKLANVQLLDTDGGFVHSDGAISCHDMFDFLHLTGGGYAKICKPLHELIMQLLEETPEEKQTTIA
PAFAH1B3 FP inh = PAFAH1B3 enzyme inhibitors, primary screen, biochemical, fluorescence polarization, human. 340,000 tested, 0.28% active. inhibition, % at 3.39 µM. recombinant PAFAH1B3, FP-rhodamine probe. AID 492972, 2010;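 active = inhibition above the screen-wide average of all tested compounds plus 3 SD, cut at about 25% in these data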;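 also: 0% = enzyme with DMSO only and 100% = wells lacking PAFAH1B3 protein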
PP1 counter = PP1-alpha phosphatase inhibitors, primary screen, counter-screen for PP5 inhibitor project, biochemical, fluorescence, OMFP substrate, single point; purified PP1alpha; Serine/threonine-protein phosphatase PP1-alpha catalytic subunit (Homo sapiens), P62136; 320,000 tested, 0.9% active; AID 2235, 2010; inhibition, % at 6.7 µM;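 active = inhibition above the mean inhibition of all tested compounds plus 3 SD, computed separately for each screening campaign, cut at about 15% in these data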
PAFAH2 FP inh = PAFAH2 enzyme inhibitors, primary screen, biochemical, fluorescence polarization, human. 340,000 tested, 0.99% active. recombinant PAFAH2, FP-rhodamine activity probe. inhibition, % at 3.39 µM. AID 492956, 2010;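 active = inhibition above the mean over all tested compounds plus 3 SD, cut at about 30% in these data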;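 also: inhibitors block probe labeling of enzyme so polarization drops; 0% = enzyme with DMSO and 100% = wells lacking PAFAH2 protein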
* marks the source's active call; other numbers are inactive results. In the library only some 3.4% were active in any assay of this set; here they are far more common.

How did COc1ccc(-c2nnc(NC(=O)C3CC3)o2)cc1 do in these assays?
PP5 primary: -0.9; pPAFAH FP inh: -2.3; PAFAH1B2 inh: -1.2; PAFAH1B3 FP inh: -3.0; PP1 counter: -1.5; PAFAH2 FP inh: 3.8

Results for CCn1c(SCC(=O)NCc2cccs2)nnc1-c1ccncc1 ?
PP5 primary: 3.3; pPAFAH FP inh: 5.0; PAFAH1B2 inh: 8.0; PAFAH1B3 FP inh: 2.7; PP1 counter: -2.0; PAFAH2 FP inh: 6.5

Results for Cc1ccc(C(=O)NCc2cccnc2)cc1S(=O)(=O)Nc1ccccc1 ?
PP5 primary: 0.2; pPAFAH FP inh: 26.9*; PAFAH1B2 inh: 0.2; PAFAH1B3 FP inh: -7.0; PP1 counter: 1.0; PAFAH2 FP inh: 12.8

Results for CCOc1ccc(C(=O)Nc2ccc3nc(N4CCN(CC)CC4)cc(C)c3c2)cc1 ?
PP5 primary: 4.0; pPAFAH FP inh: 9.8; PAFAH1B2 inh: 3.6; PAFAH1B3 FP inh: 5.7; PP1 counter: 1.3; PAFAH2 FP inh: 5.6

Results for CC1(C)CC(C(=O)NCCC(c2ccccc2)c2ccco2)CCO1 (stereo not drawn) ?
PP5 primary: -0.8; pPAFAH FP inh: 3.0; PAFAH1B2 inh: -0.4; PAFAH1B3 FP inh: 10.4; PP1 counter: -1.1; PAFAH2 FP inh: -0.9

What do the screens show for `Cc1ccc(C)c(OCCC(=O)OCC(=O)NCc2ccc(F)cc2)c1`?
PP5 primary: 3.9; pPAFAH FP inh: 29.9*; PAFAH1B2 inh: 3.8; PAFAH1B3 FP inh: 6.4; PP1 counter: 0.2; PAFAH2 FP inh: 6.5

Results for Cc1cc(=O)[nH]c(SCC(=O)C23CC4CC(CC(C4)C2)C3)c1C#N ?
PP5 primary: 3.3; pPAFAH FP inh: 12.7; PAFAH1B2 inh: 63.1*; PAFAH1B3 FP inh: 8.4; PP1 counter: 6.1; PAFAH2 FP inh: 49.0*

How did CC(C)(C)[C@H]1COC(=O)[C@@H](Cc2ccc(F)cc2)CC/C=C/C[C@@H](CC(=O)N[C@H](CO)Cc2ccccc2)C(=O)N1 do in these assays?
pPAFAH FP inh: 6.5; PAFAH1B2 inh: 30.5*; PAFAH1B3 FP inh: 3.5; PAFAH2 FP inh: 4.1

Results for CCCN1CCN(CCCNC(=O)Cn2cc3c(n2)CCCC3)CC1 ?
PP5 primary: 1.9; pPAFAH FP inh: -2.5; PAFAH1B2 inh: 5.1; PAFAH1B3 FP inh: 6.8; PP1 counter: -4.9; PAFAH2 FP inh: 6.4

What do the screens show for `Cc1ccc(S(=O)(=O)N2CCOCC2)cc1NC(=O)COC(=O)COc1ccccc1[N+](=O)[O-]`?
pPAFAH FP inh: 3.3; PAFAH1B2 inh: -1.5; PAFAH1B3 FP inh: 2.9; PAFAH2 FP inh: 2.6

What do the screens show for `O=C(c1ccccc1)c1ccc2cc(O)ccc2c1`?
PP5 primary: 2.9; pPAFAH FP inh: 7.2; PAFAH1B2 inh: 4.4; PAFAH1B3 FP inh: 4.4; PP1 counter: 1.9; PAFAH2 FP inh: 3.0

Results for CC(C)CCOP(=O)(c1ccc(N(C)C)cc1)C(O)c1ccccc1F (stereo not drawn) ?
PP5 primary: 1.5; pPAFAH FP inh: -2.3; PAFAH1B2 inh: 11.5; PAFAH1B3 FP inh: 10.1; PP1 counter: -3.3; PAFAH2 FP inh: -0.7

What do the screens show for `CC(Sc1nnc(Nc2ccccc2)s1)C(=O)Nc1nc(-c2ccccc2)cs1` (stereo not drawn)?
PP5 primary: -0.4; pPAFAH FP inh: -2.1; PAFAH1B2 inh: 3.2; PAFAH1B3 FP inh: 11.7; PP1 counter: 1.4; PAFAH2 FP inh: -6.7

What do the screens show for `Cc1ccc(NS(=O)(=O)c2cccs2)c(C)c1`?
PP5 primary: 3.2; pPAFAH FP inh: 27.6*; PAFAH1B2 inh: 4.0; PAFAH1B3 FP inh: 4.0; PP1 counter: -3.9; PAFAH2 FP inh: -12.1

How did CCOC(=O)c1cc(CC)sc1NC(=O)Cc1ccccc1 do in these assays?
PP5 primary: 0.7; pPAFAH FP inh: 12.0; PAFAH1B2 inh: 9.0; PAFAH1B3 FP inh: 6.3; PP1 counter: 0.6; PAFAH2 FP inh: -6.7

Results for COc1cc(CNCc2cccs2)ccc1OCc1cccs1 ?
PP5 primary: 3.2; pPAFAH FP inh: 2.6; PAFAH1B2 inh: -1.6; PAFAH1B3 FP inh: -5.5; PP1 counter: 2.1; PAFAH2 FP inh: -1.0

How did O=C(COC(=O)c1sc2ccccc2c1Cl)NCC1CCCCC1 do in these assays?
PP5 primary: 1.3; pPAFAH FP inh: 27.2*; PAFAH1B2 inh: 3.7; PAFAH1B3 FP inh: -0.3; PP1 counter: 1.2; PAFAH2 FP inh: 15.0

How did O=C(O)/C=C/C(=O)Nc1ccc(-n2ccc(C(F)(F)F)n2)cc1 do in these assays?
PP5 primary: 0.0; pPAFAH FP inh: 5.9; PAFAH1B2 inh: 3.8; PAFAH1B3 FP inh: 10.0; PP1 counter: -2.1; PAFAH2 FP inh: 4.2

What do the screens show for `COC(=O)c1ccc(C2C(C(=O)c3cc4ccccc4o3)=C(O)C(=O)N2c2cc(C)on2)cc1` (stereo not drawn)?
PP5 primary: -3.6; pPAFAH FP inh: -1.3; PAFAH1B2 inh: -1.4; PAFAH1B3 FP inh: 7.3; PP1 counter: 26.6*; PAFAH2 FP inh: 2.4

How did COc1ccc(S(=O)(=O)Oc2cccc(C(=S)N3CCOCC3)c2)cc1 do in these assays?
PP5 primary: 5.7; pPAFAH FP inh: -1.7; PAFAH1B2 inh: 26.4*; PAFAH1B3 FP inh: 1.2; PP1 counter: -2.1; PAFAH2 FP inh: 1.1

Results for CCCCC1=CC2=C(c3ccco3)C(=O)C(C)(OC(=O)c3ccc(OC)cc3)C(=O)C2=CN1c1ccc(OC)cc1 (stereo not drawn) ?
PP5 primary: 2.5; pPAFAH FP inh: 8.4; PAFAH1B2 inh: -0.5; PAFAH1B3 FP inh: 7.4; PP1 counter: 15.7*; PAFAH2 FP inh: -5.2

What do the screens show for `Cc1cc2cc(C(c3nnnn3Cc3ccco3)N3CCc4ccccc4C3)c(=O)[nH]c2cc1C` (stereo not drawn)?
PP5 primary: 2.8; pPAFAH FP inh: 16.3; PAFAH1B2 inh: 3.1; PAFAH1B3 FP inh: -0.7; PP1 counter: 15.3*; PAFAH2 FP inh: -1.0

What do the screens show for `CC(=O)c1ccc(NC(=O)C2C3CCC(C3)C2C(=O)O)cc1` (stereo not drawn)?
PP5 primary: -1.5; pPAFAH FP inh: 1.3; PAFAH1B2 inh: 0.6; PAFAH1B3 FP inh: 8.1; PP1 counter: -5.2; PAFAH2 FP inh: 2.2

Results for COc1ccc(S(=O)(=O)CC(=O)c2cc3cccc(C)c3oc2=O)cc1 ?
PP5 primary: -2.0; pPAFAH FP inh: 15.6; PAFAH1B2 inh: -1.0; PAFAH1B3 FP inh: 4.9; PP1 counter: -1.3; PAFAH2 FP inh: 7.6

Results for O=C(OCc1c(Cl)cccc1Cl)c1cccnc1Cl ?
PP5 primary: 2.1; pPAFAH FP inh: 31.6*; PAFAH1B2 inh: -2.4; PAFAH1B3 FP inh: 0.3; PP1 counter: 4.6; PAFAH2 FP inh: 5.4
